Measurements from PubChem BioAssay AID1159580 (chemical genetic matrix, 2015).
Out of some 5,500 compounds screened, about 2,000 (36%) were called active. Roughly 18% stayed inconclusive and do not appear here. Rule as the data show it: active = normalized growth mostly below about 0.91 (no sharp cut-off); inconclusive = no clear call, values can overlap the other calls; inactive = mostly above about 0.92. The list shows a part of the results.

Experiment: chemical genetic growth profiling, strain panel (AID 1159580);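 also: tested at 20 µM; growth read once vehicle control cultures reached saturation at 30 °C; 1 = growth at the plate median or of vehicle wells; lower values mean less growth of the strain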
Details: growth OD

Measured: normalized growth

C[C@]12CCC3c4ccc(OS(=O)(=O)O)cc4CCC3C1CC[C@H]2O (stereo not given in full)
inactive: S. cerevisiae deletion strains, locus YJR043C, strain POL32, stronger effect = lower value 1 | S. cerevisiae deletion strains, locus YJR066W, strain TOR1, stronger effect = lower value 0.983 | S. cerevisiae deletion strains, locus YKL009W, strain mrt4, stronger effect = lower value 0.99 | S. cerevisiae deletion strains, locus YKL068W, stronger effect = lower value 0.995 | S. cerevisiae deletion strains, locus YKL085W, strain MDH1 (second series), stronger effect = lower value 0.987 | S. cerevisiae deletion strains, locus YKL085W, strain MDH1, stronger effect = lower value 0.987 | S. cerevisiae deletion strains, locus YKL160W, strain elf1, stronger effect = lower value 0.923 | S. cerevisiae deletion strains, locus YKL190W, strain CNB1, stronger effect = lower value 1 | S. cerevisiae deletion strains, locus YKR001C, strain vps1, stronger effect = lower value 0.994 | S. cerevisiae deletion strains, locus YKR026C, strain gcn3, stronger effect = lower value 0.988 | S. cerevisiae deletion strains, locus YKR091W, strain srl3, stronger effect = lower value 0.97 | S. cerevisiae deletion strains, locus YLL001W, strain dnm1, stronger effect = lower value 0.994 | S. cerevisiae deletion strains, locus YLL026W, stronger effect = lower value 0.967 | S. cerevisiae deletion strains, locus YLL041C, strain sdh2, stronger effect = lower value 0.978 | S. cerevisiae deletion strains, locus YLR027C, strain aat2, stronger effect = lower value 0.997 | S. cerevisiae deletion strains, locus YLR039C, strain RIC1, stronger effect = lower value 0.977 | S. cerevisiae deletion strains, locus YLR058C, strain SHM2, stronger effect = lower value 0.99 | S. cerevisiae deletion strains, locus YLR102C, strain apc9, stronger effect = lower value 0.99 | S. cerevisiae deletion strains, locus YLR113W, strain HOG1, stronger effect = lower value 0.963 | S. cerevisiae deletion strains, locus YLR221C, strain rsa3, stronger effect = lower value 1.02 | S. cerevisiae deletion strains, locus YLR258W, strain gsy2, stronger effect = lower value 0.965 | S. cerevisiae deletion strains, locus YLR262C, strain YPT6 (second series), stronger effect = lower value 0.977 | S. cerevisiae deletion strains, locus YLR262C, strain YPT6, stronger effect = lower value 0.945 | S. cerevisiae deletion strains, locus YLR268W, strain sec22, stronger effect = lower value 0.973 | S. cerevisiae deletion strains, locus YLR320W, strain mms22, stronger effect = lower value 1.02 | S. cerevisiae deletion strains, locus YLR330W, strain CHS5, stronger effect = lower value 0.987 | S. cerevisiae deletion strains, locus YLR342W, strain FKS1 (second series), stronger effect = lower value 0.988 | S. cerevisiae deletion strains, locus YLR342W, strain FKS1, stronger effect = lower value 0.987 | S. cerevisiae deletion strains, locus YLR357W, strain rsc2, stronger effect = lower value 0.955 | S. cerevisiae deletion strains, locus YLR370C, strain arc18, stronger effect = lower value 0.976 | S. cerevisiae deletion strains, locus YLR371W, strain rom2, stronger effect = lower value 0.986 | S. cerevisiae deletion strains, locus YLR384C, strain iki3, stronger effect = lower value 0.959 | S. cerevisiae deletion strains, locus YLR418C, strain cdc73, stronger effect = lower value 0.973 | S. cerevisiae deletion strains, locus YML016C, strain PPZ1, stronger effect = lower value 0.993 | S. cerevisiae deletion strains, locus YML032C, strain rad52, stronger effect = lower value 0.989 | S. cerevisiae deletion strains, locus YML120C, strain ndi1, stronger effect = lower value 0.995 | S. cerevisiae deletion strains, locus YML124C, strain tub3, stronger effect = lower value 0.988 | S. cerevisiae deletion strains, locus YMR058W, strain fet3, stronger effect = lower value 0.979 | S. cerevisiae deletion strains, locus YMR078C, strain ctf18, stronger effect = lower value 0.982 | S. cerevisiae deletion strains, locus YMR125W, strain sto1, stronger effect = lower value 0.994 | S. cerevisiae deletion strains, locus YMR129W, stronger effect = lower value 0.961 | S. cerevisiae deletion strains, locus YMR205C, strain PFK2, stronger effect = lower value 1.01 | S. cerevisiae deletion strains, locus YMR223W, strain ubp8, stronger effect = lower value 0.985 | S. cerevisiae deletion strains, locus YMR231W, strain pep5, stronger effect = lower value 0.991 | S. cerevisiae deletion strains, locus YMR263W, strain SAP30, stronger effect = lower value 1 | S. cerevisiae deletion strains, locus YMR307W, strain GAS1, stronger effect = lower value 0.928 | S. cerevisiae deletion strains, locus YNL067W, strain RPL9B, stronger effect = lower value 1.02 | S. cerevisiae deletion strains, locus YNL071W, strain lat1, stronger effect = lower value 0.988 | S. cerevisiae deletion strains, locus YNL128W, strain TEP1, stronger effect = lower value 0.982 | S. cerevisiae deletion strains, locus YNL153C, strain GIM3, stronger effect = lower value 1.03 | S. cerevisiae deletion strains, locus YNL183C, strain NPR1, stronger effect = lower value 0.913 | S. cerevisiae deletion strains, locus YNL209W, strain ssb2, stronger effect = lower value 0.979 | S. cerevisiae deletion strains, locus YNL233W, strain BNI4, stronger effect = lower value 0.998 | S. cerevisiae deletion strains, locus YNL248C, strain rpa49, stronger effect = lower value 0.914 | S. cerevisiae deletion strains, locus YNL250W, strain rad50, stronger effect = lower value 0.995 | S. cerevisiae deletion strains, locus YNL271C, strain bni1, stronger effect = lower value 0.989 | S. cerevisiae deletion strains, locus YNL298W, strain CLA4, stronger effect = lower value 0.984 | S. cerevisiae deletion strains, locus YNL307C, strain MCK1, stronger effect = lower value 0.98 | S. cerevisiae deletion strains, locus YNL322C, strain KRE1 (second series), stronger effect = lower value 0.952 | S. cerevisiae deletion strains, locus YNR049C, strain mso1, stronger effect = lower value 0.953 | S. cerevisiae deletion strains, locus YNR052C, strain pop2, stronger effect = lower value 0.982 | S. cerevisiae deletion strains, locus YOL006C, strain TOP1, stronger effect = lower value 1.05 | S. cerevisiae deletion strains, locus YOL012C, strain htz1 1.45 | S. cerevisiae deletion strains, locus YOL147C, strain pex11, stronger effect = lower value 0.984 | S. cerevisiae deletion strains, locus YOR001W, strain rrp6, stronger effect = lower value 1.01 | S. cerevisiae deletion strains, locus YOR061W, strain CKA2, stronger effect = lower value 0.986 | S. cerevisiae deletion strains, locus YOR069W, strain VPS5, stronger effect = lower value 0.988 | S. cerevisiae deletion strains, locus YOR070C, strain gyp1, stronger effect = lower value 0.991 | S. cerevisiae deletion strains, locus YOR080W, strain dia2, stronger effect = lower value 0.96 | S. cerevisiae deletion strains, locus YOR083W, strain WHI5, stronger effect = lower value 0.901 | S. cerevisiae deletion strains, locus YOR106W, strain vam3, stronger effect = lower value 0.95 | S. cerevisiae deletion strains, locus YOR136W, strain idh2, stronger effect = lower value 0.988 | S. cerevisiae deletion strains, locus YOR144C, strain elg1, stronger effect = lower value 0.987 | S. cerevisiae deletion strains, locus YOR184W, strain ser1, stronger effect = lower value 0.995 | S. cerevisiae deletion strains, locus YOR231W, strain MKK1, stronger effect = lower value 0.965 | S. cerevisiae deletion strains, locus YOR265W, strain rbl2, stronger effect = lower value 0.978 | S. cerevisiae deletion strains, locus YOR270C, strain vph1, stronger effect = lower value 0.97 | S. cerevisiae deletion strains, locus YOR290C, strain snf2, stronger effect = lower value 0.951 | S. cerevisiae deletion strains, locus YOR316C, strain cot1, stronger effect = lower value 0.989 | S. cerevisiae deletion strains, locus YPL051W, strain arl3, stronger effect = lower value 0.973 | S. cerevisiae deletion strains, locus YPL078C, strain atp4, stronger effect = lower value 0.97 | S. cerevisiae deletion strains, locus YPL106C, strain sse1, stronger effect = lower value 0.955 | S. cerevisiae deletion strains, locus YPL240C, strain hsp82, stronger effect = lower value 0.984 | S. cerevisiae deletion strains, locus YPL256C, strain CLN2, stronger effect = lower value 0.981 | S. cerevisiae deletion strains, locus YPR119W, strain clb2, stronger effect = lower value 0.988 | S. cerevisiae deletion strains, locus YPR141C, strain kar3, stronger effect = lower value 0.984 | S. cerevisiae deletion strains, locus YPR163C, strain tif3, stronger effect = lower value 0.984 | S. cerevisiae deletion strains, locus YPR167C, strain met16, stronger effect = lower value 0.988 | S. cerevisiae deletion strains, strain wtn01, stronger effect = lower value 0.975 | S. cerevisiae strains, strain wild type, stronger effect = lower value 0.999
